Only some compounds are listed: those with a hit (about 2.9% of all), similar ones and a draw of the others.
DRD3 agonist: qHTS of D3 Dopamine Receptor Agonist: qHTS | D(3) dopamine receptor (Homo sapiens), P35462 | D3R DiscoveRx beta-arrestin cells, luminescence, 90 min | max activation, % | 0.58% of 410,000 active | AID 652048, 2013; in the data active = max activation above about 30%; also: 0% is about no effect
Target sequence (P35462 whole entry, looked up): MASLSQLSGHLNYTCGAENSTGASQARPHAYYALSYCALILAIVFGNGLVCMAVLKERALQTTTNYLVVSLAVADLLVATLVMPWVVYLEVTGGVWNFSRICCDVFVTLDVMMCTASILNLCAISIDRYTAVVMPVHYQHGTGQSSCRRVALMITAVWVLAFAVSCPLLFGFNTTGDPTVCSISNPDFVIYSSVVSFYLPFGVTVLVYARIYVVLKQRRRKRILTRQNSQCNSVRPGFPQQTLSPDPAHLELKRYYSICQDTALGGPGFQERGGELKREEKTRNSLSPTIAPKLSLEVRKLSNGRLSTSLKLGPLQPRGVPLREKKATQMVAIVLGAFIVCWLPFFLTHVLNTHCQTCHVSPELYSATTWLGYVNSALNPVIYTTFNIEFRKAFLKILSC
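Agonist mode: compounds and dopamine controls were applied to plated cells for 90 min at 37 degrees C after an overnight attachment at 1500 cells/well. Luminescent read-out followed 30 - 60 minutes at room temperature with DiscoveRx detection reagent.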
TRPML1 inh: qHTS for Inhibitors of the Human Mucolipin Transient Receptor Potential 1 (TRPML1); activity change, negative = inhibition, % (no concentration beside the values); 0.02% of 390,000 active; TRPML1-inducible cells, Ca2+ dye fluorescence, FDSS; stronger effect = lower value; inhibition of EC80 agonist-evoked calcium signal; Mucolipin-1 (Homo sapiens), Q9GZU1; in the data active = activity change below about -50%; inconclusive = between about -30% and that limit;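 also: stimulus is agonist 54-4 at its EC80 concentration; % is scaled to controls: 0 for no effect and ±100 for the full control effect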
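Calcium fluorescence in TRPML1-DL cells induced overnight with Tet: a 110 s read after compound pin addition, then a 110 s antagonist read after challenge with 54-4 at 4 uM final (EC80).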
DRD3 antagonist: qHTS of D3 Dopamine Receptor Antagonist: qHTS. D(3) dopamine receptor (Homo sapiens), P35462. max response, negative = inhibition, %. 2.5% of 360,000 active. D3R cells, DiscoveRx beta-arrestin luminescence, antagonist mode; stronger effect = lower value. AID 652054, 2013; in the data active = max response below about -50%; inconclusive = no clear call, values can overlap the other calls; also: % is scaled to controls: 0 for no effect and ±100 for the full control effect
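Cells plated overnight at 1500 cells/well, then exposed to library compounds with dopamine controls for 90 minutes at 37 degrees C. DiscoveRx reagent added for 30–60 minutes at room temperature; luminescence read, quantitative HTS format.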
TRPML1 agonist: qHTS for Agonists of the Human Mucolipin Transient Receptor Potential 1 (TRPML1) | Mucolipin-1 (Homo sapiens), Q9GZU1 | TRPML1-expressing cells, Ca2+ dye fluorescence, FDSS | activation, % (test concentration not listed) | 0.12% of 410,000 active; in the data active = activation above about 50%; inconclusive = mostly about 30% to 49%; also: 0% is about no effect
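Tet-induced TRPML1-DL cells, 1,500 per well, cultured overnight, were loaded with a no-wash Ca2+ dye for 45–90 min. Calcium fluorescence was recorded on the FDSS for 110 s after compound addition, before the EC80 agonist (4 uM 54-4) was added.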
* = called active by the depositor; ? = inconclusive; · = no result given; ! = a repeat was not active.

SMILES	DRD3 agonist	TRPML1 inh	DRD3 antagonist	TRPML1 agonist
CCCCC[C@H]1CN(CCCC)C(=O)[C@@H]1CC(=O)NCc1ccccc1	34*	17	0	-1
COc1ccc(CCN2C(=O)C3C4C=CC(C3C2=O)C2C(=O)N(CCc3ccc(OC)c(OC)c3)C(=O)C42)cc1OC (configuration not stated)	31*	37	-19	0
CC(NC(=O)CN1CCN(c2ccc(Cl)cc2)CC1)c1ccccc1 (configuration not stated)	9	0	-1	1
Cc1cc(S(=O)(=O)c2ccc(Cl)cc2)nc(S(=O)(=O)c2ccc(Cl)cc2)c1C#N	-17	-2	-77*	2
Cc1ccc(C(C)C)c(OCC(O)CN2CCc3ccccc3C2)c1 (configuration not stated)	-16	34	?	1
COc1ccnc(CSC(N)=Nc2ccc(F)cc2)c1	-5	9	-71*	13
NC(=O)CCN1CCN(CCOC2Cc3cc(Cl)ccc3Sc3ccccc32)CC1 (configuration not stated)	-6	22	-86*	3
Cc1ccc(NS(=O)(=O)c2cc(C(=O)Nc3cccc(N(C)S(C)(=O)=O)c3)ccc2C)c(C)c1	43*	0	59	-1
CN(C)CCNC(=O)C(c1ccccc1)c1ccccc1	-13	9	5	-1
O=C(Nc1ccc2ccccc2c1)N1CCCN(CCOc2ccccc2)CC1	2	-1	-78*	1
Cc1nc(N2CCCC2)c2c(C(=O)N3CCN(c4cc(Cl)ccc4C)CC3)c(C)oc2n1	-6	24	·	2
Cc1c(C(=O)NC2CCN(Cc3ccccc3)C2)oc2c(Cl)cccc12 (configuration not stated)	-20	5	-100*	1
CNc1nc(NCc2ccco2)c2ccccc2n1	·	·	·	70*
COc1ccc2cc(-c3cn4c(n3)sc3cc(F)ccc34)c(=O)oc2c1	-4	-17	·	1
O=C(OCC(O)CO)c1ccccc1Nc1ccnc2cc(Cl)ccc12 (configuration not stated)	46*!	-1	49	1
COc1ccc(C(NC(=O)C2CCN(CCOc3ccc(F)cc3)CC2)c2cccs2)cc1 (configuration not stated)	-24	-30	-68*	0
CCOC(=O)C1=C(C)NC2=C(C(=O)CC(c3cccs3)C2)C1c1cccs1 (configuration not stated)	-7	13	-82*	0
CS(=O)(=O)N1CCC(C(=O)NCCN2CCN(Cc3ccccc3)CC2)CC1	-2	3	-101*	1
O=C(O)c1cn(-c2ccccc2)nc1-c1ccc(Cl)cc1	9	-16	-54*	-1
C/C(NCCc1ccc(O)cc1)=C1/CCOC1=O	45*	10	6	3
CCc1nc2c(OCCC3CCCCC3)cccn2c1N(C)C(=O)c1ccc(OC)cc1	-26	-13	-111*	0
CN(C)CCCN(C(=O)CCSc1ccccc1)c1nc2cc3c(cc2s1)OCO3	-35	-17	-50*	1
COC(=O)Cc1csc(NC(=O)CSc2nncn2C)n1	-10	11	-4	0
CCOC(=O)C1CCCN(CCC(=O)Nc2ccc(C)c(C)c2)C1 (configuration not stated)	-10	19	?	2
Cc1ccc(NC(=O)CCCn2c(=O)c3cccn3c3cccnc32)cc1C	-1	3	·	0
SMILES	DRD3 agonist	TRPML1 inh	DRD3 antagonist	TRPML1 agonist
CCOc1ccccc1NC(=O)c1cc2c(=O)[nH]c3ccccc3c2s1	7	2	·	1
O=C(C1CCCCC1)N(Cc1cccnc1)c1nc2ccc(Cl)cc2s1	-13	-13	·	0
CCOC(=O)N1CCN(C(=O)CSCC(=O)Nc2nc(-c3ccc(OC)cc3)cs2)CC1	-13	6	6	1
CCNc1c(C(=O)O)ccc2c1C(=O)c1ccccc1C2=O	-14	4	?	0
Cc1cc(C)c(CN2CCC(n3nccc3NC(=O)c3ccccc3Cl)CC2)cc1C	-12	-15	-52*	0
CC(=O)NC(c1ccc(C(C)C)cc1)c1c(O)ccc2ccccc12 (configuration not stated)	-13	-3	71	0
CC(=O)C1=C(O)C(=O)N(c2ccc(C(=O)O)cc2)C1c1ccc([N+](=O)[O-])cc1 (configuration not stated)	-10	4	-3	0

Source: PubChem BioAssay (National Center for Advancing Translational Sciences (NCATS))
